# Reference: ChEMBL document CHEMBL1201862, “PubChem BioAssay data set” (2004)
# Hit rate of the full screen: of about 400,000 compounds, about 2,100 (0.53%) were called active. About 14% were inconclusive and are not listed. How the calls were made is not given here. Many of the other results were omitted from the sample, so actives are more common in it than they were.
# Molecular target: Ataxin-2 (Homo sapiens) (UniProt Q99700)
# Test: qHTS for Inhibitors of ATXN expression.
# Format: functional
# Chain of Ataxin-2 (Homo sapiens) (Q99700 whole entry): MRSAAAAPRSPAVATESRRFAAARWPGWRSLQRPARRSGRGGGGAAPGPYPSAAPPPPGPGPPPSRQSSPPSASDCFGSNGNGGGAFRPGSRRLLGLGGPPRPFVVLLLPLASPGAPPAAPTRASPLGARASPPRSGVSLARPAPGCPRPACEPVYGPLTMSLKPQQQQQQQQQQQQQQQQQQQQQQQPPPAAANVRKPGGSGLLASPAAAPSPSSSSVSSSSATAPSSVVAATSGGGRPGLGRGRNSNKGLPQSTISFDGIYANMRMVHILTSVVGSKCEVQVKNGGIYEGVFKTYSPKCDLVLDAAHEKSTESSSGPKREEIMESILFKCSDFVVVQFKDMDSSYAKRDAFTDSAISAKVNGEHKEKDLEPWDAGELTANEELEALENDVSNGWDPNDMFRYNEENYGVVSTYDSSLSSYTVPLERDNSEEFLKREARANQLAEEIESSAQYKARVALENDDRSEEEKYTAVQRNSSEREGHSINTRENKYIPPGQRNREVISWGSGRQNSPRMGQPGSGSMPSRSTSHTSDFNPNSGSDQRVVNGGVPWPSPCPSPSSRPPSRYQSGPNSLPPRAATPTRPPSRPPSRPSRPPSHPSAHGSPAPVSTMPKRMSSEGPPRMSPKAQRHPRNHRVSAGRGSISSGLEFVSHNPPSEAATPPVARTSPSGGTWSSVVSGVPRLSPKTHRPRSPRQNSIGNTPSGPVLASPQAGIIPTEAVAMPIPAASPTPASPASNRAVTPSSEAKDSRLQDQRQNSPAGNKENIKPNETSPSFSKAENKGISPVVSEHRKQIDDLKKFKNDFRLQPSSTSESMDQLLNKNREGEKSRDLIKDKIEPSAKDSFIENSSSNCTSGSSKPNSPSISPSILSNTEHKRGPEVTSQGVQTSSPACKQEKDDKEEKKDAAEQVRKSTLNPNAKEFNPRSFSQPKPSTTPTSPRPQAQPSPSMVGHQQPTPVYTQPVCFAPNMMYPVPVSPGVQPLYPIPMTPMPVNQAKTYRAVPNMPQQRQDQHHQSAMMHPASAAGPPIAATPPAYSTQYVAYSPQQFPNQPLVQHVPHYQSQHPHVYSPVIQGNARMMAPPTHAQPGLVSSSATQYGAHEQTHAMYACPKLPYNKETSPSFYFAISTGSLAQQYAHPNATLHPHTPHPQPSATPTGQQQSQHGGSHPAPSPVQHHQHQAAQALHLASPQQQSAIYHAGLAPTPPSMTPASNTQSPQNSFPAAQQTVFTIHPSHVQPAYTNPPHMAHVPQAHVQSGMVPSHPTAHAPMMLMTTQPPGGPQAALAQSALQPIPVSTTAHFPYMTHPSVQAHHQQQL
row,Structure (SMILES),Potency
1,CC(C)C(NC(=O)C1CCCCC1)C(=O)NC1CCCC(C)C1C (stereo not given),inactive
2,CCN(CC)CCN1C(=O)/C(=C\c2ccc(Cl)c([N+](=O)[O-])c2)S/C1=N\c1ccc(OC)cc1,28.2 µM (active)
3,CC(C)N1CCN(CC2COc3ccccc3O2)CC1 (stereo not given),inactive
4,CN1CCN(S(=O)(=O)c2cc([N+](=O)[O-])ccc2N/N=C/c2ccc(Cl)cc2)CC1,inactive
5,Cc1c(C#N)c(NC(=O)CCl)n(Cc2cccs2)c1C,11.2 µM (active)
6,CN(CC(=O)Nc1ccccc1Cl)C1CCS(=O)(=O)C1 (stereo not given),inactive
7,COc1ccccc1C1C=C(c2ccc(F)cc2)Nc2nc(-c3ccc(Cl)cc3)nn21 (stereo not given),inactive
8,CCCCN1C(C(=O)Nc2ncccn2)=C(O)c2ccccc2S1(=O)=O,inactive
9,Cc1ccc2nc(Cl)nc(-c3ccccc3)c2c1,inactive
10,COc1ccc(NC(=O)c2ccc(S(=O)(=O)N3CC(C)CC(C)C3)cc2)cc1S(N)(=O)=O (stereo not given),inactive
11,Cc1cnc2c(c1)C(=O)c1ccccc1-2,inactive
12,CCC(=O)Nc1c(C#N)c2nc3ccccc3nc2n1-c1ccc(C)cc1,inactive
13,COc1cccc(CN2CC(C(=O)N3CCSCC3)CCC2=O)c1 (stereo not given),inactive
14,COCCn1c(N)c(C#N)c2nc3ccccc3nc21,inactive
15,Cc1ccc(CNC(=O)c2c(Nc3c(C)cccc3C)sc(C(=O)c3ccccc3)c2N)cc1,39.8 µM (active)
16,O=c1oc2c3c4c(cc2c(C(F)(F)F)c1CCN1CCOCC1)CCCN4CCC3,inactive
17,CCCCCCn1c(=O)[nH]c2nc3cc(N)c(C)cc3nc2c1=O,inactive
18,Cc1ccc(S(=O)(=O)c2nnn3c2nc(NC2CCN(Cc4ccccc4)CC2)c2ccccc23)cc1C,39.8 µM (active)
19,O=c1c(Br)c(Br)cnn1-c1ccccc1,4.23 µM (active)
20,Cn1c(C(=O)NC2CCCCC2)cc2c(=O)n3ccccc3nc21,inactive
21,COc1ccc(Nc2c3c(nc4ccccc24)CCC3)cc1Cl,28.2 µM (active)
22,COc1ccc(NC(=O)Cn2nc(C(=O)O)c3ccccc3c2=O)cc1Cl,inactive
23,COc1cc2c(cc1OC)C(c1ccc(-c3ccccc3Cl)o1)=NCC2,39.8 µM (active)
24,OCCCc1nc2n(n1)C(c1ccccc1)C=C(c1ccc(F)cc1)N2 (stereo not given),inactive
25,CC(C)(C)NC(=O)C(c1ccc(-c2ccccc2)cc1)N(C[C@H]1CC[C@@H]([C@@H]2CC[C@H](CO)O2)O1)C(=O)c1ccc(-c2ccccc2)cc1 (stereo not given in full),35.5 µM (active)

row,Structure (SMILES),Potency
1,Cc1cc(C)c(C#N)c(SCC(=O)C2CC2)n1,inactive
2,CCOc1ccccc1N(C(C)=O)S(=O)(=O)c1ccc(Cl)cc1,inactive
3,COC1=C(c2ccccc2)C(=O)c2ccccc2C1=O,inactive
4,COC(=O)C1=CN(CCOC23CC4CC(CC(C4)C2)C3)C=C(C(=O)OC)C1c1ccsc1,inactive
5,CCCCn1c(NC(=O)c2ccccc2)c(C#N)c2nc3ccccc3nc21,inactive
6,CCN(CC)c1ccc2cc(-c3nnc(-c4ccccc4)o3)c(=O)oc2c1,inactive
7,COc1cc(C(=O)NNC(=O)c2ccccc2OCc2c(C)noc2C)cc(OC)c1OC,inactive
8,COc1ccccc1NC(=O)c1sc2nc(-c3ccco3)ccc2c1N,inactive
9,COC(=O)c1ccc(CSc2nc(C(F)F)cc(C)c2C#N)o1,inactive
10,O=C(C1=C[C@@H](C2CCCCC2)C[C@@H](OCc2ccc(CO)cc2)O1)N1CCN(Cc2ccccc2)CC1,39.8 µM (active)
11,CCN1C=C(C(=O)OC)C(c2cccc(OC)c2OC)C(C(=O)OC)=C1,inactive
12,CN(C1=NS(=O)(=O)c2ccccc21)c1ccc(OC(=O)c2ccncc2)cc1,inactive
13,N#CCC(=O)N/N=C/c1ccc(N2N=C(c3ccccc3)CC2c2ccccc2)cc1 (stereo not given),inactive
14,Cc1ccc2nc(-c3ccco3)c(CC3CCCCC3)n2c1,22.4 µM (active)
15,COc1ccc(-c2cc(C(=O)OCC(=O)Nc3cc(C)on3)c3ccccc3n2)cc1OC,inactive
16,O=C(OCC(=O)N(c1ccccc1)C1CCCCC1)c1ccc(CO)cc1,inactive
17,Cc1cc(C(=O)N2CCN(C(=O)c3ccco3)CC2)ccc1[N+](=O)[O-],inactive
18,O=C1Nc2ccc(S(=O)(=O)NCCCO)c3cccc1c23,inactive
19,O=C(CCc1ccc(O)cc1)N/N=C/c1coc2ccccc2c1=O,inactive
20,CCc1c(C)c2cc3c(c(C)c2oc1=O)OCN(CCc1ccc(OC)c(OC)c1)C3,inactive
21,CCOc1ccc(S(=O)(=O)[N-]c2nc3ccccc3nc2-[n+]2ccc(NC(=O)c3ccccc3C)cc2)cc1,inactive
22,CCOC(=O)c1cc2c(=O)n3ccccc3nc2n(Cc2ccco2)/c1=N/C(=O)c1cccnc1,inactive
23,Cc1ccc(S(=O)(=O)N2CCN(C(S)=NCc3ccc4c(c3)OCO4)CC2)cc1,inactive
24,CCCCNc1c(-c2ccc(-c3ccc(C(C)=O)cc3)c(OC)c2)nc2cnccn12,inactive
25,S=C(c1ccc(-c2ccc(Br)cc2)o1)N1CCOCC1,inactive
